In the supplement of paper PMC12024529:

system: HEK293 WT BDD-FVIII-Gluc; assay: secreted FVIII-Gluc luciferase Z-score vs DMSO control; higher = more FVIII-Gluc secretion; conditions: 5 µM
Protocol: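 Natural plant-compound library (480 compounds, ST catalogue IDs) screened on HEK293 cells stably expressing WT BDD-FVIII-Gaussia luciferase fusion at 5 µM. Secreted Gluc activity in the medium is given as a Z-score relative to DMSO controls.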

Structure (SMILES) | secreted FVIII-Gluc luciferase Z-score
Nc1ncnc2c1ncn2C1OC(CO)C(O)C1OP(=O)(O)O (centres undefined) | -0.295
CC1CC2(C)Oc3ccccc3C3OCC1(COC(=O)Nc1ccccc1)C(C)C32 (centres undefined) | -0.945
CC[C@H](/C=C/[C@@H](C)[C@H]1CC[C@H]2[C@@H]3CC=C4C[C@@H](O)CC[C@]4(C)[C@H]3CC[C@]12C)C(C)C | 0.586
O=C1c2ccccc2C(=O)c2c(O)c(O)cc(O)c21 | -0.332
O=c1[nH]c(=O)c2ncn([C@@H]3O[C@H](CO)[C@@H](O)[C@H]3O)c2[nH]1 | 0.541
O=c1cc(CO)occ1O | 0.0386
CCc1cn(C2CC(O)C(CO)O2)c(=O)[nH]c1=O (centres undefined) | -0.382
COc1ccc(-c2coc3cc(O)cc(O)c3c2=O)cc1 | 0.185
O=c1cc(-c2ccc(O)c(O)c2)oc2cc(O)cc(O)c12 | -1.34
COc1cc(/C=C/C(=O)N2CCCCC2=O)cc(OC)c1OC | 1.28
Nc1ccn(C2OC(COP(=O)(O)O)C(O)C2O)c(=O)n1 (centres undefined) | 0.194
Cc1cc2c(C(C)C)c(O)c(O)c3c2c(c1-c1c(C)cc2c(C(C)C)c(O)c(O)c4c2c1OC4N)OC3N (centres undefined) | -0.0294
COc1ccc2oc(-c3ccc(O)cc3)cc(=O)c2c1 | 1.23
COc1cn(C2OC(CO)C(O)C2O)c(=O)[nH]c1=O (centres undefined) | -0.271
CC1=CC(=O)C2CC1C2(C)C (centres undefined) | 0.115
O=c1c(O)c(-c2cccc(O)c2)oc2ccccc12 | -0.392
O=c1[nH]cnc2c1ncn2C1OC(CO)C(O)C1O (centres undefined) | -0.0892
COc1ccc(-c2coc3cc(OC4OC(CO)C(O)C(O)C4O)cc(O)c3c2=O)cc1 (centres undefined) | -0.0597
COc1ccc2c3c1OC1C(O)C=CC(C=C2)C31CCN(C)C (centres undefined) | -0.171
